This passage reports Potency results from PubChem BioAssay AID2662 (National Center for Advancing Translational Sciences (NCATS), 2010).

Out of some 290,000 compounds screened, about 110 (0.038%) were called active. Where a call stands in place of a potency, no number is given. Another 3% or so got no clear call; they are omitted. Calls come from the whole dose curve; as a rule, active = well fitted inhibition curve with a large enough effect in the polarisation, with a control signal flat (not every such curve was filed as active); inconclusive = small, poorly fitted or top-dose-only effect, or effect the other way, or a change in a side signal; inactive = no such curve, though single readings can be large or run the other way; the % refers to the polarisation. Only a selection was taken, and actives are over-represented in it overall.
Potency is the fitted concentration of half-maximal effect.

Chain of Histone-lysine N-methyltransferase 2A (Homo sapiens) (Q03164 whole entry, looked up, the tested form may be a part): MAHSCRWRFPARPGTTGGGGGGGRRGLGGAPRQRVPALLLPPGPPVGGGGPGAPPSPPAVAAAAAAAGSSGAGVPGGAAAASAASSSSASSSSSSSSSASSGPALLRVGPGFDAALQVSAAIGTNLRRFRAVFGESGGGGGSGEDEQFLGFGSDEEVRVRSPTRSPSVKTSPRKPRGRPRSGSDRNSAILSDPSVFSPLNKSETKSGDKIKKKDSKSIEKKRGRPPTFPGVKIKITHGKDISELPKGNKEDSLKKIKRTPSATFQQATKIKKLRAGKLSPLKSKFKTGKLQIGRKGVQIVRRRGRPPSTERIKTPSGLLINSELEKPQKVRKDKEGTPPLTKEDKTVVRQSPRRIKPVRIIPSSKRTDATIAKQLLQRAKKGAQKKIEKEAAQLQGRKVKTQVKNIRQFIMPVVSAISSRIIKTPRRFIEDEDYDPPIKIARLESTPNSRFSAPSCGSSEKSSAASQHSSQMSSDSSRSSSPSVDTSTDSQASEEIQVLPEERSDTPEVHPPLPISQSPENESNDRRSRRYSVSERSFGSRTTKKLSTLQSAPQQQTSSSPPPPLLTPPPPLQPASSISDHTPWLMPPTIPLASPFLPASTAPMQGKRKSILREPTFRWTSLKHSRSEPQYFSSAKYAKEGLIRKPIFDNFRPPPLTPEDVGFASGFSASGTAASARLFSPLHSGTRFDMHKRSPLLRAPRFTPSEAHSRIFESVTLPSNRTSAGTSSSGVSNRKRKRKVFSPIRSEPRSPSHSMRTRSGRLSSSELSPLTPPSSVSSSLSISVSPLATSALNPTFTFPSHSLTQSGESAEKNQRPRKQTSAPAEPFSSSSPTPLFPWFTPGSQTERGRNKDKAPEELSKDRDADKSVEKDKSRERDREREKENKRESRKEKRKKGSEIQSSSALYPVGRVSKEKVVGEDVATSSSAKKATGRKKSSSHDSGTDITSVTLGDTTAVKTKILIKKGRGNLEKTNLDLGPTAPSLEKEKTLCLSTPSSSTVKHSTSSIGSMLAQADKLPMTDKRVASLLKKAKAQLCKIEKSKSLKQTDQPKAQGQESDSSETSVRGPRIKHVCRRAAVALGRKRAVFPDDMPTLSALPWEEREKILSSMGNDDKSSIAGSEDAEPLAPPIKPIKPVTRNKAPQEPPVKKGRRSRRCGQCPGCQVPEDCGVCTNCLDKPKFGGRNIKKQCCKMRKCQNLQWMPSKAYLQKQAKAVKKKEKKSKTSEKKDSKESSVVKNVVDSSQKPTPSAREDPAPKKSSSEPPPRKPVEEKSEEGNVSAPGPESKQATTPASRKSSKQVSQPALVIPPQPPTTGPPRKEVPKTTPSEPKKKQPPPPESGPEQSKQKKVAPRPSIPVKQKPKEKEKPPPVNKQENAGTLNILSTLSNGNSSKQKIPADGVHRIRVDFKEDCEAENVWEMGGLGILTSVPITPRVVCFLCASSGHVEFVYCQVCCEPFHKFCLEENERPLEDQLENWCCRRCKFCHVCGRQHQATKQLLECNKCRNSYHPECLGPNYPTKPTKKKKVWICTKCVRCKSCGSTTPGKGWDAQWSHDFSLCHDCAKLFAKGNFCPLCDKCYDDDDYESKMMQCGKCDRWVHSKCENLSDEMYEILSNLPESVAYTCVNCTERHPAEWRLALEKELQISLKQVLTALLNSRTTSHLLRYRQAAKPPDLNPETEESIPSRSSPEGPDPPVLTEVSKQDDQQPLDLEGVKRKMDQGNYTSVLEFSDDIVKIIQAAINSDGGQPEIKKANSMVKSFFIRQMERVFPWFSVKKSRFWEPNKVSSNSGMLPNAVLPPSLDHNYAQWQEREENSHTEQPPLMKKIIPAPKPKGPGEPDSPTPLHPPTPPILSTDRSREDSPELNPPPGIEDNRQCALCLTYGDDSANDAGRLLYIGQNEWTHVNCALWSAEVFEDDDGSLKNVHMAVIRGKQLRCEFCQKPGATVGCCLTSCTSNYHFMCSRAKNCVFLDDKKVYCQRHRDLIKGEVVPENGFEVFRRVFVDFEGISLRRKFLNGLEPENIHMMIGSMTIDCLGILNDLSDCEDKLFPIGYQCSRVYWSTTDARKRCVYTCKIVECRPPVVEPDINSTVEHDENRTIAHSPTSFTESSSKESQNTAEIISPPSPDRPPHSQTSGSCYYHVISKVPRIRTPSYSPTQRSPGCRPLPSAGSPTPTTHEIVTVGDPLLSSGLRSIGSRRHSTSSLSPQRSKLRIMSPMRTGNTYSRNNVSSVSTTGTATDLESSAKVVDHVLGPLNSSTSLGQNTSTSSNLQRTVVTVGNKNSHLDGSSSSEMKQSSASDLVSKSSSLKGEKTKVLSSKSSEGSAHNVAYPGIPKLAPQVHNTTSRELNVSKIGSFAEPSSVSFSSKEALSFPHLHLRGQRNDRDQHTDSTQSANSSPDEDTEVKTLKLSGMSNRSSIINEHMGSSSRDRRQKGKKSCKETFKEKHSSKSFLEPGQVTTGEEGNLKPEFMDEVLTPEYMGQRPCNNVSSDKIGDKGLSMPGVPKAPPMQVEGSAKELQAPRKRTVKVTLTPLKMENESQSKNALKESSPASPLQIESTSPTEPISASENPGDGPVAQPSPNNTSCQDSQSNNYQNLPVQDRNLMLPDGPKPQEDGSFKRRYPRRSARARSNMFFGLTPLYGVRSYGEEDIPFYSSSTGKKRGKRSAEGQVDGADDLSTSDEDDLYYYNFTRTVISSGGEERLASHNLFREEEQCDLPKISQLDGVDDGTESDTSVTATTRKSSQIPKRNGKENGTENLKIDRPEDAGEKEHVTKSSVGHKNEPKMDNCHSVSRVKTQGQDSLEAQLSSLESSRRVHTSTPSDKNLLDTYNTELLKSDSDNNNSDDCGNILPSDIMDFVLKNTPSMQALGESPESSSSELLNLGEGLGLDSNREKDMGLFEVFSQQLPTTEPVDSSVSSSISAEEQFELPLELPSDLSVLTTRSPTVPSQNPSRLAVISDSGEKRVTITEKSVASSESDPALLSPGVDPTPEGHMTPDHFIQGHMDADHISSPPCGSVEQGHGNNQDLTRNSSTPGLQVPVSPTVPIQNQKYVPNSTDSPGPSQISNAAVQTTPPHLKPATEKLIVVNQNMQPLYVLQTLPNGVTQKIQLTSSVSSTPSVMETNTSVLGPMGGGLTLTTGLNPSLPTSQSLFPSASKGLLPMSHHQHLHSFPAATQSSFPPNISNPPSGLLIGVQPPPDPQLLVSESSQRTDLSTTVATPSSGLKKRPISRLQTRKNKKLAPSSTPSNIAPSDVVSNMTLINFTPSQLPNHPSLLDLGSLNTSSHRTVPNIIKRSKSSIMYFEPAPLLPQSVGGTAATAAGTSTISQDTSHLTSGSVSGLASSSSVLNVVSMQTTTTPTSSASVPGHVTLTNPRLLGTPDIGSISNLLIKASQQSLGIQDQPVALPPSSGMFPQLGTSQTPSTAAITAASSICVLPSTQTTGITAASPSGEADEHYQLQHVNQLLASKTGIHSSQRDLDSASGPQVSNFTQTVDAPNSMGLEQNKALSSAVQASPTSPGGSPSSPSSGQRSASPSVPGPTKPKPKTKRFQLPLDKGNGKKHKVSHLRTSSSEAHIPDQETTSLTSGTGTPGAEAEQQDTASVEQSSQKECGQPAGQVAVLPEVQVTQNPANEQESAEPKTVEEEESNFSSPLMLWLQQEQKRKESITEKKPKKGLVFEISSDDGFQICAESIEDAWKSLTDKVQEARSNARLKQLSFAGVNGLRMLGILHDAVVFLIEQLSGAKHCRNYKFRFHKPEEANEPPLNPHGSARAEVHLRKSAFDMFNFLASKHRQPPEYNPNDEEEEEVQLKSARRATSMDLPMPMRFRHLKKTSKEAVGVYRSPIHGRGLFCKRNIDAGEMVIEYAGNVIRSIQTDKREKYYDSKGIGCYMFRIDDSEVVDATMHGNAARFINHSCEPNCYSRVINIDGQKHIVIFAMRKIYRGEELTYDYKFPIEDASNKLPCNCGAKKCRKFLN

The test has as its target Histone-lysine N-methyltransferase 2A (Homo sapiens) (UniProt Q03164). The experiment in a line: qHTS Fluorescence Polarization Assay for Inhibitors of MLL CXXC domain - DNA interaction. To be noted: MLL-CXXC / FITC-HOXA9 DNA fluorescence polarization; series mostly up to 115 µM. From the text:
NIH Chemical Genomics Center [NCGC] NIH Molecular Libraries Probe Production centers Network [MLPCN] MLPCN Grant: DA027717-01A1 Assay Submitter (PI): John Bushweller NCGC Assay Overview: The MLL (Mixed Lineage Luekemia) gene is involved in chromosomal translocation that results in either acute lymphoid leukemia (ALL) or acute myeloid leukemia (AML). Chromasomal translocation of MLL gene is responsible for the fusion of N-terminal MLL to more than 60 different partner genes in frame. Many of the MLL partner genes contain transcription activation domains or function as transcriptional activators. Despite the heterogeneity of fusion partners, the N-terminus of MLL fusion proteins always consists of the N-terminal menin binding motif and the CXXC domain. The MLL-CXXC domain specifically recognizes unmethylated CpG sequences of the HOX-A gene. Disruption of the MLL-CXXC and HOX-A gene interaction leads to down regulation of HOX-A gene expression and may potentially reverse leukemogenesis. We have miniaturized and optimized an in-vitro assay to screen for inhibitors of the MLL-CXXC domain and HOX-A DNA interaction, which could have utility in MLL fusion leukemias.
The affinity purified MLL-CXXC domain, unlabeled HOX-A9 DNA strand, fluorescein (FLSN) labeled HOX-A9 DNA strand were kindly supplied by the laboratory of Dr. John Bushweller, University of Virginia. All reagents were stored in single use aliquots at -80C. Assay Reagents: Assay buffer: 50 mM TRIS-HCl pH 7.5, 50 mM NaCl, 1 mM DTT. Add 0.05% BSA prior to reaction setup. Assay Procedure: 1.Dispense 1 ul of a 7 uM MLL-CXXC solution prepared in assay buffer into column 1-48. 2.Transfer 23 nl of compounds and unlabeled HOX-A9 per well. 3.Incubate for 5 minutes at ambient. 4.Dispense 1ul of a 50 nM FLSN-HOX-A9 solution prepared in assay buffer into columns 1-48 5.Centrifuge for 30 seconds at 1000 RPM. 6.Incubate for 30 minutes at ambient. 7.Read using the Envision reader fluorescent polarization protocol.
Background: Quantitative high-throughput screening tests each substance at several concentrations.
As for `O=C(OCC1O[C@@H](OC(=O)c2cc(O)c(O)c(O)c2)[C@@H](OC(=O)c2cc(O)c(O)c(O)c2)[C@@H](OC(=O)c2cc(O)c(O)c(O)c2)[C@@H]1OC(=O)c1cc(O)c(O)c(O)c1)c1cc(O)c(O)c(O)c1` (stereo not given in full), the Potency is 31.6 µM (active).

For `CC(C)COC(=O)n1c(=O)oc2ccc(S(=O)(=O)N3CCCCC3)cc21`, the Potency result was “inactive”.

Consider `CN1CCCC(=C(c2cccs2)c2cccs2)C1`, for which the Potency entry is “inactive”.

Take `COC([CH2][Hg])CNC(=O)c1ccccc1OCC(=O)O` (stereo not given): the Potency result was “inactive”.

Consider `CCOC(=O)C(NS(=O)(=O)c1ccc(C)cc1)(C(F)(F)F)P(=O)(OCC(C)C)OCC(C)C` (stereo not given), for which the Potency result is “inactive”.
